PubChem BioAssay (NCI)
The panel holds about 83,000 compounds, 20% with a hit somewhere; the sample as a whole holds those more often.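 Negative percent growth values reflect cell death: -40 means 40% of the cells present at the start died, and -100 means all died.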 Calls of active or inactive are those of the source. Rule for the calls: active = growth percent below 10; inactive = the rest.

Columns and labels:
Assay in all cases: NCI-60 one-dose screen, 48 h (100 = growth as untreated, 0 = no growth, -100 = all killed)
Conditions in all cases: 10 µM unless noted
HCT-15 colon = tested on: HCT-15 colon
HT29 colon = tested on: HT29 colon
SNB-75 CNS = tested on: SNB-75 CNS
SNB-19 CNS = tested on: SNB-19 CNS
U251 CNS = tested on: U251 CNS
PC-3 prostate = tested on: PC-3 prostate
SK-MEL-5 melanoma = tested on: SK-MEL-5 melanoma
UACC-62 melanoma = tested on: UACC-62 melanoma
LOX IMVI melanoma = tested on: LOX IMVI melanoma
SK-MEL-28 melanoma = tested on: SK-MEL-28 melanoma
SK-MEL-2 melanoma = tested on: SK-MEL-2 melanoma
EKVX NSCLC = tested on: EKVX NSCLC
SN12C renal = tested on: SN12C renal
UO-31 renal = tested on: UO-31 renal
TK-10 renal = tested on: TK-10 renal
ACHN renal = tested on: ACHN renal
CAKI-1 renal = tested on: CAKI-1 renal
A498 renal = tested on: A498 renal
CCRF-CEM leukemia = tested on: CCRF-CEM leukemia
MOLT-4 leukemia = tested on: MOLT-4 leukemia

Measured: growth

COC1CC(O)C2=C(CC3C(/C(C)=C\CC=C(C)C)CCC3(C)O2)C1=O (stereo not given)
inactive: HCT-15 colon 110% | HT29 colon 99.4% | SNB-75 CNS 107% | SNB-19 CNS 103% | U251 CNS 99% | PC-3 prostate 93.6% | SK-MEL-5 melanoma 99.2% | UACC-62 melanoma 94.9% | LOX IMVI melanoma 106% | SK-MEL-28 melanoma 119% | SK-MEL-2 melanoma 96.9% | EKVX NSCLC 105% | SN12C renal 107% | UO-31 renal 89.6% | TK-10 renal 92.4% | ACHN renal 111% | CAKI-1 renal 107% | A498 renal 103% | CCRF-CEM leukemia 88.1% | MOLT-4 leukemia 92.2%

O=C(OCC(O)(CO)C(=O)NC12CC3CC(CC(C3)C1)C2)c1ccc(Cl)cc1 (stereo not given)
inactive: HCT-15 colon 104% | HT29 colon 94.8% | SNB-75 CNS 97.6% | SNB-19 CNS 96.2% | U251 CNS 93.5% | PC-3 prostate 93.7% | SK-MEL-5 melanoma 101% | UACC-62 melanoma 97.4% | LOX IMVI melanoma 95.2% | SK-MEL-28 melanoma 113% | SK-MEL-2 melanoma 86.3% | EKVX NSCLC 103% | SN12C renal 100% | UO-31 renal 82.6% | TK-10 renal 85.3% | ACHN renal 102% | CAKI-1 renal 99% | A498 renal 102% | CCRF-CEM leukemia 87.8% | MOLT-4 leukemia 83.8%

Oc1cccc2c1NCCC2
inactive: HCT-15 colon 21.4% | HT29 colon 79.5% | SNB-19 CNS 14.9% | U251 CNS 14.7% | LOX IMVI melanoma 16.4% | SK-MEL-28 melanoma 49.5% | EKVX NSCLC 22.3% | SN12C renal 11.7% | TK-10 renal 23.3% | ACHN renal 11.4% | CAKI-1 renal 15.6% | A498 renal 19.6% | CCRF-CEM leukemia 18.6% | MOLT-4 leukemia 28%
active: SNB-75 CNS 0.864% | PC-3 prostate 9.22% | SK-MEL-5 melanoma -51.2% | UACC-62 melanoma 5.24% | SK-MEL-2 melanoma -14.9% | UO-31 renal 6.25%

Cn1ccnc1C(=O)/C=C/c1ccc(CC(=O)Nc2cc(F)c(F)c(F)c2)cc1
active: HCT-15 colon 9.67% | SNB-75 CNS -3.33% | U251 CNS 8.83% | LOX IMVI melanoma -3.99% | CCRF-CEM leukemia 8.15% | MOLT-4 leukemia 6.4%
inactive: HT29 colon 10.7% | SNB-19 CNS 20.3% | PC-3 prostate 26.1% | SK-MEL-5 melanoma 62.5% | UACC-62 melanoma 43.9% | SK-MEL-28 melanoma 93.5% | SK-MEL-2 melanoma 99.6% | EKVX NSCLC 32.3% | SN12C renal 13.2% | UO-31 renal 31.7% | TK-10 renal 47.8% | ACHN renal 45.9% | CAKI-1 renal 31.4% | A498 renal 65%

C(CCCSC1=NCCN1)CCSC1=NCCN1
inactive: HCT-15 colon 102% | HT29 colon 95% | SNB-75 CNS 91.4% | SNB-19 CNS 114% | U251 CNS 98.2% | PC-3 prostate 64.7% | SK-MEL-5 melanoma 107% | UACC-62 melanoma 107% | LOX IMVI melanoma 99.1% | SK-MEL-28 melanoma 113% | SK-MEL-2 melanoma 122% | EKVX NSCLC 109% | SN12C renal 103% | UO-31 renal 80.3% | TK-10 renal 122% | ACHN renal 100% | CAKI-1 renal 101% | A498 renal 103% | CCRF-CEM leukemia 101% | MOLT-4 leukemia 102%

CC(CN)[C@@H]1CC[C@]2(CO)CC[C@]3(C)[C@H](CC[C@@H]4[C@@]5(C)CCC(NCCO)C(C)(C)[C@@H]5CC[C@]43C)[C@@H]12 (stereo not given in full)
active: HT29 colon 1.25% | LOX IMVI melanoma -64.4% | SK-MEL-28 melanoma -5.2% | CCRF-CEM leukemia 6.44%
inactive: HCT-15 colon 38.4% | SNB-75 CNS 59.5% | SNB-19 CNS 78.5% | U251 CNS 18.4% | PC-3 prostate 69.4% | SK-MEL-5 melanoma 32.9% | UACC-62 melanoma 91.9% | SK-MEL-2 melanoma 94.4% | EKVX NSCLC 73% | SN12C renal 80.1% | UO-31 renal 69.7% | TK-10 renal 93.4% | ACHN renal 95% | CAKI-1 renal 59.9% | A498 renal 87.2% | MOLT-4 leukemia 18.3%

CNC1=C(Br)C(=O)c2c(C(=O)OC)c(C)nc(C)c2C1=O
active: SK-MEL-5 melanoma -90.9% | UACC-62 melanoma 1.42%
inactive: HCT-15 colon 36.8% | HT29 colon 19.8% | SNB-75 CNS 139% | SNB-19 CNS 82.9% | U251 CNS 71.1% | PC-3 prostate 48.9% | LOX IMVI melanoma 35.3% | SK-MEL-28 melanoma 91.3% | SK-MEL-2 melanoma 52.1% | EKVX NSCLC 79.3% | SN12C renal 45.4% | UO-31 renal 77.4% | TK-10 renal 132% | ACHN renal 72% | CAKI-1 renal 68.2% | A498 renal 93.1% | CCRF-CEM leukemia 77.3% | MOLT-4 leukemia 79.8%

CCN1CCN(c2cc(C(=O)Nc3cccc(Nc4ccc5c(OC)cccc5n4)c3)cc(C(F)(F)F)c2)CC1
inactive: SNB-75 CNS 35.8% | SNB-19 CNS 36% | U251 CNS 13.9% | UACC-62 melanoma 13% | SK-MEL-2 melanoma 65.3% | EKVX NSCLC 46.2% | SN12C renal 25.4% | TK-10 renal 36% | ACHN renal 12.5% | A498 renal 57.6%
active: HCT-15 colon -15.9% | HT29 colon -60% | PC-3 prostate 7.66% | SK-MEL-5 melanoma -1.86% | LOX IMVI melanoma -94.1% | SK-MEL-28 melanoma -44.4% | UO-31 renal -8.51% | CAKI-1 renal 6.06% | CCRF-CEM leukemia 6.94% | MOLT-4 leukemia -14.5%

CNC(=O)c1cc(Oc2ccc3nc(NC(=O)c4cc(C(F)(F)F)cc(C(F)(F)F)c4)sc3c2)ccn1
inactive: HCT-15 colon 32.1% | HT29 colon 31.5% | SNB-75 CNS 28.5% | SNB-19 CNS 15.5% | U251 CNS 14.2% | LOX IMVI melanoma 27.4% | SK-MEL-28 melanoma 26.4% | EKVX NSCLC 23.3% | SN12C renal 10.5% | TK-10 renal 16.6% | ACHN renal 14.9% | CAKI-1 renal 11% | CCRF-CEM leukemia 16.8%
active: PC-3 prostate 8.79% | SK-MEL-5 melanoma -39.9% | UACC-62 melanoma 2.25% | SK-MEL-2 melanoma -18.5% | UO-31 renal 6.1% | A498 renal -11.4% | MOLT-4 leukemia 8.03%

COC(=O)c1sc(-c2ccc(C)cc2)cc1O
inactive: HCT-15 colon 101% | HT29 colon 108% | SNB-75 CNS 105% | SNB-19 CNS 101% | U251 CNS 96.5% | PC-3 prostate 102% | SK-MEL-5 melanoma 103% | UACC-62 melanoma 97.1% | LOX IMVI melanoma 101% | SK-MEL-28 melanoma 113% | SK-MEL-2 melanoma 99% | EKVX NSCLC 101% | SN12C renal 101% | UO-31 renal 94.1% | TK-10 renal 99.2% | ACHN renal 112% | CAKI-1 renal 94.3% | A498 renal 98.5% | CCRF-CEM leukemia 103% | MOLT-4 leukemia 87.7%

C=C(C)[C@@H]1CC[C@]2(COC(=O)c3cccnc3)CC[C@]3(C)[C@H](CC[C@@H]4[C@@]5(C)CCCN(C(=O)c6cccnc6)C(C)(C)[C@@H]5CC[C@]43C)[C@@H]12
active: SK-MEL-5 melanoma 2.5%
inactive: HCT-15 colon 24.9% | HT29 colon 32.3% | SNB-75 CNS 53.3% | SNB-19 CNS 47.1% | U251 CNS 25.6% | PC-3 prostate 14.6% | UACC-62 melanoma 28.4% | LOX IMVI melanoma 21.3% | SK-MEL-28 melanoma 51.3% | SK-MEL-2 melanoma 65.3% | EKVX NSCLC 49.6% | SN12C renal 38.1% | UO-31 renal 35.9% | TK-10 renal 51.8% | ACHN renal 29.5% | CAKI-1 renal 32.6% | A498 renal 46.7% | CCRF-CEM leukemia 24.9% | MOLT-4 leukemia 23.6%

COc1cc2nc3cc([N+](=O)[O-])ccc3c(NCCCNCCO)c2cc1OC
active: HT29 colon 1.17% | SNB-75 CNS -74.2% | SNB-19 CNS -19% | U251 CNS -45.5% | PC-3 prostate -66.8% | SK-MEL-5 melanoma -93.9% | UACC-62 melanoma -65.2% | LOX IMVI melanoma -63.7% | SK-MEL-28 melanoma -53.1% | SK-MEL-2 melanoma -44.3% | EKVX NSCLC 7.46% | SN12C renal -33.3% | TK-10 renal -4.55% | ACHN renal 2.87% | A498 renal -80.2% | CCRF-CEM leukemia 0.0749% | MOLT-4 leukemia 2.59%
inactive: HCT-15 colon 41.2% | UO-31 renal 48.9% | CAKI-1 renal 55.5%

COc1cc(C2=Nc3c(N)nc(N)nc3NC(c3cccc(Nc4ccnc5cc(C(F)(F)F)ccc45)c3)C2)cc(OC)c1OC (stereo not given)
inactive: HCT-15 colon 58% | HT29 colon 45.5% | SNB-75 CNS 68.9% | SNB-19 CNS 78.2% | U251 CNS 61% | PC-3 prostate 58.5% | SK-MEL-5 melanoma 64.1% | UACC-62 melanoma 87.2% | LOX IMVI melanoma 66% | SK-MEL-28 melanoma 101% | SK-MEL-2 melanoma 88% | EKVX NSCLC 66% | SN12C renal 73% | UO-31 renal 51.8% | TK-10 renal 108% | ACHN renal 96.8% | CAKI-1 renal 58.6% | A498 renal 79.8% | CCRF-CEM leukemia 51.7% | MOLT-4 leukemia 19.2%

O=C(NC1CCCCCC1)c1ccc2c(=O)n3c(nc2c1)CCCCC3
inactive: HCT-15 colon 80.4% | HT29 colon 87.3% | SNB-75 CNS 62.9% | SNB-19 CNS 102% | U251 CNS 99.7% | PC-3 prostate 92.2% | SK-MEL-5 melanoma 94.9% | UACC-62 melanoma 93.6% | LOX IMVI melanoma 96.1% | SK-MEL-28 melanoma 108% | SK-MEL-2 melanoma 112% | EKVX NSCLC 107% | SN12C renal 97.8% | UO-31 renal 99.8% | TK-10 renal 104% | ACHN renal 108% | CAKI-1 renal 108% | A498 renal 99.5% | CCRF-CEM leukemia 98.8% | MOLT-4 leukemia 128%

CCCCC1=C(Br)C(=O)c2ncccc2C1=O
inactive: HCT-15 colon 100% | HT29 colon 104% | SNB-75 CNS 91.9% | SNB-19 CNS 97.9% | U251 CNS 95.5% | PC-3 prostate 90% | SK-MEL-5 melanoma 90.3% | UACC-62 melanoma 93.4% | LOX IMVI melanoma 94.6% | SK-MEL-28 melanoma 115% | SK-MEL-2 melanoma 111% | EKVX NSCLC 99.2% | SN12C renal 92.7% | UO-31 renal 87.6% | TK-10 renal 109% | ACHN renal 67.4% | CAKI-1 renal 90% | A498 renal 99.5%
active: CCRF-CEM leukemia 8.13% | MOLT-4 leukemia 5.83%
